Molecules are shown by their SMILES. Out of some 48,000 compounds screened, about 13,000 (27%) showed an effect of 50% or more. Some of the results follow.

The assay deals with Wolbachia pipientis. The assay is described as follows: Anti-Wolbachia Cell-Based Screen. It is filed as functional. The following applies: 5 µM. Set-up: scale not given: in the data most compounds retested in dose-response had high values.
Turning to `Cn1cnc2cc(C(=O)N3CCN(CCO)[C@@H]4CS(=O)(=O)C[C@@H]43)ccc21`, the “Percent Effect” value is recorded as -4.245%.

As for `COC(=O)NCC(=O)N(C)Cc1csc(C)n1`, the “Percent Effect” value is reported as 0.6719%.

Regarding `Cc1cc(CN(C)C(=O)NCc2ccnc(OC3CCCC3)c2)no1`, the “Percent Effect” value is on record as 7.98%.

With `Cc1nc(CNC2CCCN(c3cccnn3)C2)no1` (configuration not stated), the “Percent Effect” value was 0.4362%.

As for `CCN(CC)CCSc1nnc(N2CCN(c3ccc(F)cc3)CC2)s1`, the “Percent Effect” value is listed as 10.77%.

In the case of `CC(Cn1cncn1)NCCN1CCc2ccccc2C1` (configuration not stated), the “Percent Effect” value was found to be 12.32%.

`O=C1CCCN1Cc1nnc2n1CCCN(C(=O)c1ccc[nH]1)C2`: the “Percent Effect” value is recorded as 114.8%.

For `Cc1cc(C(=O)NCCN2CCCc3ccccc32)[nH]n1`, the “Percent Effect” value is -6.772%.

As for `Cc1ccc(C(=O)N2CCC3(CC2)c2ccccc2[C@@H](N)[C@@H]3O)c(=O)[nH]1`, the “Percent Effect” value amounted to 1.157%.

On to `Cc1nc2c(C#N)cnn2c(C)c1CCC(=O)N(C)C(C)C(C)C` (configuration not stated), for which the “Percent Effect” value was 7.938%.

In the case of `COc1ccccc1-c1ncc(CN2CCCC[C@H](N(C)C)C2)s1`, the “Percent Effect” value is -5.387%.

As to `CC(=O)NCC(Cc1cccc(F)c1)n1cccc1` (configuration not stated), the “Percent Effect” value was 7.369%.

For `COc1cccc([C@H]2CN(C(=O)c3cc(C)on3)C[C@@H]2N)c1`, the “Percent Effect” value is -12.5%.

As for `Cc1nnc(NC(=O)NCc2ccnc(N(C)C)c2)s1`, the “Percent Effect” value stood at 99.1%.

In the case of `CN(C)CCN1C(=O)CCC12CCCN(C(=O)CC1CC1)CC2` (configuration not stated), the “Percent Effect” value is 109.9%.

As to `Cc1ccc(C)c(CC(=O)Nc2cnccc2SCCCO)c1`, the “Percent Effect” value is recorded as 3.451%.

Take `CCc1cnc(N2CCc3cc(C(=O)NC)c(N(C)C)nc3CC2)nc1.O=C(O)C(F)(F)F`: the “Percent Effect” value came out at 91.47%.

Turning to `CC(C)S(=O)(=O)C(C)C(=O)NCc1cccc(N2CCCCC2=O)c1` (configuration not stated), the “Percent Effect” value was 12.9%.

Regarding `Cn1cc(C(=O)NC(Cn2cccn2)C(C)(C)C)cn1` (configuration not stated), the “Percent Effect” value is 91.75%.

`CN(C)C1(CNc2nccc(-c3cnn(C)c3)n2)CCSC1` (configuration not stated): the “Percent Effect” value is on record as 0.386%.

For the compound `CN(Cc1cc(C[C@@H]2C[C@H](N)C2(C)C)no1)c1ccccc1`, the “Percent Effect” value is on record as 4.71%.

With `O=C(Cc1cccc(O)c1)N1CCC2(CC1)c1ccccc1CC2O` (configuration not stated), the “Percent Effect” value is -3.302%.

Regarding `COc1ccccc1OC1CN(C(=O)CN(C)Cc2ccncc2)C1`, the “Percent Effect” value is -7.187%.

Take `Cc1nc(CN(C)C(=O)CN(C)C)nc2c1CCC(=O)N2CCC(C)C`: the “Percent Effect” value was found to be 66.01%.

Consider `COc1ccccc1OC1(C(=O)O)CCN(c2ncccc2F)CC1`, for which the “Percent Effect” value is recorded as -11.09%.

In the case of `CC(C)c1noc(CN2CCC(C3CCCCCN3S(C)(=O)=O)CC2)n1.Cl` (configuration not stated), the “Percent Effect” value was 5.236%.

In the case of `Nc1ncccc1C(=O)NCc1ccc(Br)cc1`, the “Percent Effect” value is given as 135.9%.

As for `CCOCC(=O)NCC(Cc1cccc(F)c1)n1cccc1` (configuration not stated), the “Percent Effect” value was determined as 6.887%.

Regarding `CCC(C)NS(=O)(=O)Cc1cccc(NC(=O)C2=CCCC2)c1` (configuration not stated), the “Percent Effect” value is -11.93%.

In the case of `CNCC(=O)N1CCC(c2ccnc(Nc3ccc(C)cn3)n2)C1.Cl` (configuration not stated), the “Percent Effect” value is -6.427%.

On to `Cc1cccc(CN2CCOC3(COCCN(CCN(C)C)C3)C2)n1.O=C(O)C(F)(F)F.O=C(O)C(F)(F)F.O=C(O)C(F)(F)F` (configuration not stated), for which the “Percent Effect” value is -6.557%.

As for `O=C(NC1CC1)[C@H]1C[C@H]2OCC[C@H]2N(Cc2cccc3ccccc23)C1.O=C(O)C(F)(F)F`, the “Percent Effect” value is on record as -4.229%.

In the case of `CCCC1(CO)CCCN(C(=O)CCCn2nc(C)cc2C)C1` (configuration not stated), the “Percent Effect” value is on record as 0.5939%.

Take `COc1ncc(C)cc1NC(=O)COc1ccccc1F`: the “Percent Effect” value was -12.82%.

Take `O=C(NCc1ccc(F)cc1)NCC(O)(c1cccs1)C1CC1` (configuration not stated): the “Percent Effect” value is listed as 0.4051%.

Take `COc1ccc(NC(=O)c2ccc(-n3ncc(C#N)c3N)cc2)cn1`: the “Percent Effect” value was determined as -17.39%.

In the case of `Cc1cc(C[S+]([O-])CC(=O)NCC(C)C)no1` (configuration not stated), the “Percent Effect” value is given as -9.622%.

On to `Cc1ccc(C)c(CSc2nnc(C(N)Cc3ccccc3)o2)c1.Cl` (configuration not stated), for which the “Percent Effect” value stood at 112.4%.

Consider `Cc1ncsc1CNc1cc(N2CCCC2CO)ncn1` (configuration not stated), for which the “Percent Effect” value came to 92.3%.

Take `O=C1CCC(C(=O)N2CCC(Cn3cc(C4CCCC4)nn3)CC2)=NN1`: the “Percent Effect” value is recorded as -1.401%.

Turning to `CC(C)C1CN(C(=O)c2ccccc2)CCS1` (configuration not stated), the “Percent Effect” value came to -3.784%.

Consider `CN(C)CC1(O)CCN(Cc2cnc3c(-c4ccccc4)cnn3c2)C1` (configuration not stated), for which the “Percent Effect” value is given as -5.196%.

Turning to `c1cnc(N2CCc3onc(CN4CCOCC4)c3C2)cn1`, the “Percent Effect” value was 102%.

Take `COCCN1CCc2c(c(COc3cccnc3)nn2C)C1.O=C(O)C(F)(F)F.O=C(O)C(F)(F)F`: the “Percent Effect” value stood at 96.91%.

Consider `CC(C)N1CCC(NC(=O)NCc2ccccc2)CC1`, for which the “Percent Effect” value is on record as 1.205%.

For `O=C(NCc1ccc(CN2CCCC2)cc1)NC1(CO)CCCC1`, the “Percent Effect” value was -3.44%.

For the compound `O=C(c1cn2cc(Cl)cnc2n1)N1CCOCC(O)(CN2CCCC2)C1` (configuration not stated), the “Percent Effect” value was -2.711%.

Consider `O=C(NCCOc1ncc(Cl)cc1Cl)c1ccncc1F`, for which the “Percent Effect” value is reported as -4.331%.

Consider `O=C(O)C(F)(F)F.O=S(=O)(C1CC1)N1CCOCC2(CCN(c3ccccn3)C2)C1` (configuration not stated), for which the “Percent Effect” value is given as 8.73%.

As to `COc1cc2nc(C)sc2cc1NC(=O)C(C)NC(N)=O` (configuration not stated), the “Percent Effect” value came to -2.888%.

Regarding `CC(C)c1nc2c(n1C)CCN(CCS(=O)(=O)c1ccccc1)C2`, the “Percent Effect” value is on record as 16.54%.

For `O=C1Nc2ccccc2CC12CCCN2Cc1ccc(F)cc1` (configuration not stated), the “Percent Effect” value is 106.5%.

On to `CCOc1ccc(NC2CCN(C3CC3)C2=O)cn1` (configuration not stated), for which the “Percent Effect” value is -7.266%.

Regarding `CCNC(=O)COc1cc(CC)c2c(C)nn(-c3ccc(C)cc3)c2n1`, the “Percent Effect” value was 126.5%.

Regarding `Cc1nc(CN2C[C@@H]3COC[C@]3(COCC(=O)N(C)C)C2)cs1.O=C(O)C(F)(F)F`, the “Percent Effect” value was 99.96%.

Consider `CCCS(=O)(=O)N1CCC(NCc2c(C)nn(C)c2OC)CC1`, for which the “Percent Effect” value is on record as -2.561%.

For `CCNC(=O)c1ccnc(CC2COc3c(cccc3OC)C2)c1` (configuration not stated), the “Percent Effect” value is reported as 109.1%.

Consider `COc1ccc(OC)c(CNCCc2cc(F)cc3c2OCOC3)c1`, for which the “Percent Effect” value is 17.88%.

For `O=C(NCc1nc(NC2CCCC2)c2cc(Cl)ccc2n1)c1cncs1`, the “Percent Effect” value is listed as -2.993%.

With `O=C1N[C@H]2OCCC[C@H]2[C@H](c2ccccc2C(=O)O)N1`, the “Percent Effect” value amounted to 55.53%.

With `Cl.O=C(N1CCCC1)N1CCc2c(CNc3ncccn3)cncc2C1`, the “Percent Effect” value is listed as -8.095%.

Take `NC(=O)C1CN(C(=O)Nc2ccccc2OCC(F)(F)F)CCO1` (configuration not stated): the “Percent Effect” value is given as 120.3%.

Turning to `CC(C)CC(NC(=O)c1ccco1)c1nnc2ccccn12` (configuration not stated), the “Percent Effect” value is on record as 109.4%.

Regarding `CN1CCN(Cc2ccccc2CNC(=O)c2ccc(Br)cc2F)CC1`, the “Percent Effect” value is reported as 7.367%.

In the case of `Cn1cnc(S(=O)(=O)N2CCOCC2)c1Cl`, the “Percent Effect” value is -4.923%.

For `Cc1nn(C)c(N2CCOCC2)c1CNC(c1cccs1)C(C)C` (configuration not stated), the “Percent Effect” value came to 11.33%.

In the case of `CN(CC1CCCCC1)C(=O)c1cn(C)nc1-c1cccnc1`, the “Percent Effect” value is listed as 20.64%.

The record behind these values is ChEMBL document CHEMBL3988442, “University of Dundee, Small-Polar-MMV Screening Library” (2021).
